The nature of assay [1]: qHTS assay to identify aromatase inhibitors - cell viability counter screen (AID 743084).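 Also: cells stimulated with testosterone during compound exposure; nearly all actives have a fitted effect of over 55% in size.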 A general note: qHTS replaces the single test concentration by a dilution series.
The target of assay [2] is Aryl hydrocarbon receptor (Homo sapiens) (UniProt P35869). In words: qHTS assay to identify small molecule that activate the aryl hydrocarbon receptor (AhR) signaling pathway (AID 743085).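 Also: HG2L7.5c1 human HepG2 liver cells with stably integrated DRE-driven firefly reporter; series mostly up to about 70 µM; nearly all actives have a fitted effect of over 15% in size.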 In outline:
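HepG2 cells (HG2L7.5c1) stably carrying a firefly luciferase reporter driven by 20 dioxin responsive elements were exposed to compound for 24 h at 37C after a 5 h settling period; luminescence rise (ONE-Glo) indicated activation.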

Assay [3] can be described thus: qHTS assay to identify small molecule that activate the aryl hydrocarbon receptor (AhR) signaling pathway - cell viability counter screen (AID 743086).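 Also: HepG2 liver cells carrying the AhR DRE luciferase reporter; series mostly up to about 70 µM; nearly all actives have a fitted effect of over 45% in size.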 In outline: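 HepG2-AhR-luc (HG2L7.5c1) cells, 4000/well, treated 24 h at 37 C with compound; viability measured as CellTiter-Fluor fluorescence after 30 min in the same wells as the luciferase read.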
A short description of assay [4]: qHTS assay to identify small molecule antagonists of the peroxisome proliferator-activated receptor gamma (PPARg) signaling pathway - cell viability counter screen (AID 743194). Also: nearly all actives have a fitted effect of over 55% in size. A digest of the protocol: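 Cytotoxicity counter screen in PPARg-bla HEK293H cells, same wells as reporter assay. Compounds plus 50 nM rosiglitazone (final) for 17 h at 37 C, then viability read by CellTiter-Glo luminescence.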

Assay [5] is described as follows: qHTS assay for small molecule agonists of the antioxidant response element (ARE) signaling pathway (AID 743202; active = well fitted activation curve with a large enough effect in the signal ratio in the repeat runs, not every such curve was filed as active; the % refers to the signal ratio; also: potency is read from the fitted curve at half-maximal effect). In outline:
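HepG2 ARE-bla reporter line, 2,000 cells/well; 5 h preincubation 37 C/5% CO2; compound (DMSO) 16 h 37 C; B/G FRET substrate 2 h RT; fluorescence intensity.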

Assay [6] is described as follows: qHTS assay for small molecule agonists of the antioxidant response element (ARE) signaling pathway - cell viability counter screen (AID 743203; calls by dose curve; also: nearly all actives have a fitted effect of over 55% in size). A digest of the protocol: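 Viability counter screen: CellTiter-Glo luminescence, read after 30 min at room temperature, in ARE-bla HepG2 wells. Compound exposure lasted 16 h at 37C/5% CO2, following a 5 h pre-incubation of the cells after plating.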

Assay [7] is described as follows: qHTS assay for small molecule activators of the heat shock response signaling pathway - cell viability counter screen (AID 743209). Also: nearly all actives have a fitted effect of over 50% in size. In outline:
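Cytotoxicity counter screen run in the same wells as the heat-shock bla reporter assay: HeLa HSE-bla cells, 5 h compound exposure at 37 C, viability read by CellTiter-Glo luminescence.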

The nature of assay [8]: qHTS assay for small molecule activators of the heat shock response signaling pathway (AID 743210; active = well fitted activation curve with a large enough effect in the signal ratio in the repeat runs, with a control signal flat, not every such curve was filed as active; the % refers to the signal ratio;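 also: HeLa cells with beta-lactamase reporter driven by heat shock elements; series mostly up to about 63 µM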). A digest of the protocol:
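Beta-lactamase reporter read-out: FRET substrate fluorescence after 2.5 h at RT, following 5 h compound treatment at 37 C of HeLa cells carrying HSE-driven bla reporter; quantitative HTS format.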

Assay [9] is described as follows: qHTS assay to identify small molecule agonists of the peroxisome proliferator-activated receptor delta (PPARd) signaling pathway - cell viability counter screen (AID 743211). Also: nearly all actives have a fitted effect of over 55% in size. Also: potency is read from the fitted curve at half-maximal effect. A digest of the protocol: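 PPARd-bla HEK293H cells (UAS-beta-lactamase reporter) were treated with compounds for 17 h at 37 C. Viability was then read in the same wells by CellTiter-Glo luminescence after 30 min at room temperature.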

The target in assay [10] is Peroxisome proliferator-activated receptor delta (Homo sapiens) (UniProt Q03181). Briefly: qHTS assay to identify small molecule agonists of the peroxisome proliferator-activated receptor delta (PPARd) signaling pathway (AID 743212; calls by dose curve). In outline:
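Read-out: beta-lactamase FRET fluorescence after 2 h room-temperature incubation with LiveBLAzer B/G substrate. Cells were HEK293H carrying a UAS-bla reporter for PPARd, treated at 37 C with DMSO-dissolved compounds.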

A short description of assay [11]: qHTS assay to identify small molecule antagonists of the peroxisome proliferator-activated receptor delta (PPARd) signaling pathway - cell viability counter screen (AID 743213). Also: nearly all actives have a fitted effect of over 50% in size. A digest of the protocol:
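Same-well viability: cells pre-incubated 5 h, dosed with compound plus 300 nM L165041, kept 17 h at 37 C, FRET substrate 2 h RT, then CellTiter-Glo 30 min RT and luminescence.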

Assay [12] deals with Peroxisome proliferator-activated receptor delta (Homo sapiens) (UniProt Q03181). Briefly: qHTS assay to identify small molecule antagonists of the peroxisome proliferator-activated receptor delta (PPARd) signaling pathway (AID 743215; active = well fitted inhibition curve with a large enough effect in the signal ratio in the repeat runs, not every such curve was filed as active; the % refers to the signal ratio;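 also: cells stimulated with agonist L165041 at 300 nM final during compound exposure; series mostly up to about 62 µM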). A digest of the protocol: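 Agonist L165041 (300 nM final) added with compound to PPARd-bla HEK293H UAS-bla reporter cells; 17 h incubation at 37 C. Read-out: LiveBLAzer FRET substrate, 2 h at room temperature, fluorescence intensity.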
Peroxisome proliferator-activated receptor delta (Homo sapiens), sequence (Q03181 whole entry, looked up): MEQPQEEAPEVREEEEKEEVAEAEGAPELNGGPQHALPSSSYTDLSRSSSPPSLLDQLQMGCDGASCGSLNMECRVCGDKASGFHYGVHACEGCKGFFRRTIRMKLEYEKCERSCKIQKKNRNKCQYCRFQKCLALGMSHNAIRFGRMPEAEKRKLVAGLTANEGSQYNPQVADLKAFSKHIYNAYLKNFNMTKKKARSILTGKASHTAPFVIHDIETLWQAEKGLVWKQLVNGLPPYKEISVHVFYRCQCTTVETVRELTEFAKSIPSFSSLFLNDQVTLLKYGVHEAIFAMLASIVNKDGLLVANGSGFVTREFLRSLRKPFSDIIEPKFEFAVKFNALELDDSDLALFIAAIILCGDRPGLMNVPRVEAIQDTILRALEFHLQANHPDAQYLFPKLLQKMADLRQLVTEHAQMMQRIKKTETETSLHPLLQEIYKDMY

The target in assay [13] is Bile acid receptor (Homo sapiens) (UniProt Q96RI1). Briefly: qHTS assay to identify small molecule antagonists of the farnesoid-X-receptor (FXR) signaling pathway (AID 743217; active = well fitted inhibition curve with a large enough effect in the signal ratio in the repeat runs, not every such curve was filed as active; the % refers to the signal ratio). In outline: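 Antagonist mode: chenodeoxycholic acid at 50 uM final stimulates a UAS-driven beta-lactamase reporter in HEK 293T FXR-bla cells during 16 h, 37C compound exposure. Read-out is FRET substrate fluorescence after 2 h at room temperature.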
Bile acid receptor (Homo sapiens), sequence (Q96RI1 whole entry, looked up): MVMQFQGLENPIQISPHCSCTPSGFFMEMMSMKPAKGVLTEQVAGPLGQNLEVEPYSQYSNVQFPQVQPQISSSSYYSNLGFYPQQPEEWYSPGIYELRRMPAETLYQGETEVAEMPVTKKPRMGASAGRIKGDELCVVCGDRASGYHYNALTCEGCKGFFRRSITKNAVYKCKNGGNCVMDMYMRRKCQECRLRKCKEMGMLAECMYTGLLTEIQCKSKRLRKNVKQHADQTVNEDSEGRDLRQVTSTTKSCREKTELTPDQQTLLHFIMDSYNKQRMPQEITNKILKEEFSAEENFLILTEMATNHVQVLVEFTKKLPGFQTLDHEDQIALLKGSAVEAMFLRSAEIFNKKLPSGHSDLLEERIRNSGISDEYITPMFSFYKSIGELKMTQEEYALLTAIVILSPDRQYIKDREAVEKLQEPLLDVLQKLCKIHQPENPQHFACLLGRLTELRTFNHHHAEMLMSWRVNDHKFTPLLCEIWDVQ

Assay [14] shares this target. In words: qHTS assay to identify small molecule agonists of the farnesoid-X-receptor (FXR) signaling pathway (AID 743220; active = well fitted activation curve with a large enough effect in the signal ratio in the repeat runs, not every such curve was filed as active; the % refers to the signal ratio). In outline:
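FXR-UAS-bla HEK 293T cells carrying a UAS-driven beta-lactamase reporter were plated for 5 h at 37C/5% CO2, then exposed to DMSO-dissolved Tox21 10K compounds for 16 h at 37C. A LiveBLAzer B/G FRET substrate was loaded for 2 h at room temperature before fluorescence reading.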

Assay [15] can be described thus: qHTS assay to identify small molecule antagonists of the farnesoid-X-receptor (FXR) signaling pathway - cell viability counter screen (AID 743221; active = well fitted cell-killing curve with a large enough effect in the repeat runs, not every such curve was filed as active; also: nearly all actives have a fitted effect of over 50% in size). In outline: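 FXR-UAS-bla HEK 293T cells were treated with test compounds plus chenodeoxycholic acid (50 uM final) for 16 h at 37 C. Cell viability in the same wells was then read as CellTiter-Glo luminescence after 30 min at room temperature.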

Assay [16] has as its target Vitamin D3 receptor (Homo sapiens) (UniProt P11473). Briefly: qHTS assay to identify small molecule agonists of the vitamin D receptor (VDR) signaling pathway (AID 743222; calls by dose curve). A digest of the protocol:
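Agonist mode, beta-lactamase reporter: fluorescence from LiveBLAzer B/G FRET substrate (2 h, room temperature) read after 16 h compound treatment at 37 C of VDR-bla cells, which were pre-incubated 4 h after seeding.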

Assay [17] has the same target. Briefly: qHTS assay to identify small molecule antagonists of the vitamin D receptor (VDR) signaling pathway (AID 743223; active = well fitted inhibition curve with a large enough effect in the signal ratio in the repeat runs, not every such curve was filed as active; the % refers to the signal ratio). In outline:
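VDR-bla cells were plated, incubated 4 h at 37C, then given compound and 1alpha,25-dihydroxyvitamin D3 (3 nM final). After 16 h at 37C, LiveBLAzer B/G FRET substrate was added for 2 h at room temperature and fluorescence read.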

A short description of assay [18]: qHTS assay to identify small molecule agonists of the farnesoid-X-receptor (FXR) signaling pathway - cell viability counter screen (AID 743218). Also: nearly all actives have a fitted effect of over 45% in size. In outline: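 Viability counter screen in the same wells: CellTiter-Glo luminescence, 30 min room-temperature incubation, measured after the beta-lactamase read. Cells were GeneBLAzer FXR-UAS-bla HEK 293T, compound-treated 16 h at 37C.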

The target of assay [19] is Peroxisome proliferator-activated receptor gamma (Homo sapiens) (UniProt P37231). In words: qHTS assay to identify small molecule antagonists of the peroxisome proliferator-activated receptor gamma (PPARg) signaling pathway (AID 743191; calls by dose curve; also: series mostly up to about 63 µM; nearly all actives have a fitted effect of over 30% in size). A digest of the protocol: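 GeneBLAzer PPARg UAS-bla HEK293H cells, 5 h post-plating, exposed to compounds 17 h at 37C. LiveBLAzer B/G FRET substrate added for 1 h at room temperature; beta-lactamase reporter read by fluorescence intensity.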
Peroxisome proliferator-activated receptor gamma (Homo sapiens), sequence (P37231 whole entry, looked up): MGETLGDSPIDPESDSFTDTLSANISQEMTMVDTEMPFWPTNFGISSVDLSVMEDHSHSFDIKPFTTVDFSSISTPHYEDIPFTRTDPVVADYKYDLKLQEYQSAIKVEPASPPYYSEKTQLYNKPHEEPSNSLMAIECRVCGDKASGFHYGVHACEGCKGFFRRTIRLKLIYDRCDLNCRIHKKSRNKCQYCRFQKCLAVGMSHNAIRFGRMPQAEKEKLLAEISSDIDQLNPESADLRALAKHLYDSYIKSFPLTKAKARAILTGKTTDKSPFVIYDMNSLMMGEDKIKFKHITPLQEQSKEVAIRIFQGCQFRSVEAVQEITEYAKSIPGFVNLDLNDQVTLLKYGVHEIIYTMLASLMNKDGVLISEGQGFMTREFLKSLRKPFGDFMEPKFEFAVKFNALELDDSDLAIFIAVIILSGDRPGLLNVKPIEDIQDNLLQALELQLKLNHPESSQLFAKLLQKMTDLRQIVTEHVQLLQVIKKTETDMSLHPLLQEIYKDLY

Assay [20] has the same target. Briefly: qHTS assay to identify small molecule agonists of the peroxisome proliferator-activated receptor gamma (PPARg) signaling pathway (AID 743094; active = well fitted activation curve with a large enough effect in the signal ratio in the repeat runs, not every such curve was filed as active; the % refers to the signal ratio). A digest of the protocol:
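Agonist activity was taken from a beta-lactamase reporter (FRET substrate, 1 h at room temperature) in HEK293H cells carrying a PPARg UAS-bla construct. Compounds in DMSO were incubated 17 h at 37C after a 5 h cell pre-incubation.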

Values joined by “and” are separate entries in the source; they are usually repeats but may differ in a detail not shown here. Equal values may be shown once. Records with an inconclusive call do not appear. Some compounds were tested as several samples or in several runs, with calls that do not always agree. Active and inactive are the calls of the source. Unless noted, calls follow the shape of the dose curve; as a rule, active = well fitted curve in the direction sought with a large enough effect in the repeat runs; inconclusive = weak or mixed curves; inactive = no such curve, though single readings can be large; an effect the other way counts as inactive or inconclusive.

Vitamin D3 receptor (Homo sapiens), sequence (P11473 whole entry, looked up): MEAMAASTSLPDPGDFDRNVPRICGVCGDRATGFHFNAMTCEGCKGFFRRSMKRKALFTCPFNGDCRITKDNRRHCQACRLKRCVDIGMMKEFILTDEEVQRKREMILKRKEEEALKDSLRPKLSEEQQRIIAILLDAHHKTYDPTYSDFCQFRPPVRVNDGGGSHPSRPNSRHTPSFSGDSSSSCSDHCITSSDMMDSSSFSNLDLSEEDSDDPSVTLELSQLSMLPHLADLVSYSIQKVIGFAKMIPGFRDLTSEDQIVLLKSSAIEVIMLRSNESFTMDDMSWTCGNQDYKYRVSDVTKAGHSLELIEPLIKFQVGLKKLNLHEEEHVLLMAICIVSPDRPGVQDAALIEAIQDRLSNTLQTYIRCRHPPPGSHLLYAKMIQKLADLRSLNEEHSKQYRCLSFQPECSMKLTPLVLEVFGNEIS
Aryl hydrocarbon receptor (Homo sapiens), sequence (P35869 whole entry, looked up): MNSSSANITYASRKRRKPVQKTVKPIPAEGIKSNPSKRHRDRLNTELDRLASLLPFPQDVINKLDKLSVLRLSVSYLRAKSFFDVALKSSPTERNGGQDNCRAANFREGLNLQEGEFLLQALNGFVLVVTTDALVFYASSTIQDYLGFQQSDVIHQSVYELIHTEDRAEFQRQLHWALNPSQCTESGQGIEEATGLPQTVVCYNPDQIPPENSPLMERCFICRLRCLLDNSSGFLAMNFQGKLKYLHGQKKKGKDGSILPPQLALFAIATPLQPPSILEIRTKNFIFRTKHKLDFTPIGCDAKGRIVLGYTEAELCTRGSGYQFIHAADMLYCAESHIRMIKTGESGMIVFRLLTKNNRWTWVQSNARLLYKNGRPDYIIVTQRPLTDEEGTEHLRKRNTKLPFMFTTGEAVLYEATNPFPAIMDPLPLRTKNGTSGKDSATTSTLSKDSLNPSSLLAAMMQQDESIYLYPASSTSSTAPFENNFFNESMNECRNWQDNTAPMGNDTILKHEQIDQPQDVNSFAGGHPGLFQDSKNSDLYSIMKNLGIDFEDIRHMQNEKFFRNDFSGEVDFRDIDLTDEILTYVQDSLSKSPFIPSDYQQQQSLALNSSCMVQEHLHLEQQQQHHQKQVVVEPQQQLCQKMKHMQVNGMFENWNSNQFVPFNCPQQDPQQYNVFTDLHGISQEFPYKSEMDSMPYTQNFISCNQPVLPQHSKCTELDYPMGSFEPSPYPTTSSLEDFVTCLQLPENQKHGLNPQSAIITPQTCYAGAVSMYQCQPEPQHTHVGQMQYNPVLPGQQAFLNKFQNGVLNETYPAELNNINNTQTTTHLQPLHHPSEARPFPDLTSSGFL

For `Cc1cccc2ccccc12`, the Potency entry in assay [1], in [2], in [3], in assay [4], in assay [5] and in assay [6] was “inactive” each time. Besides, the Potency result in [9], in [11], in [13] and in [17] was “inactive” throughout. Moreover, the result in [7], in assay [8], in [10], in assay [12], in assay [14] and in assay [15] was inactive. Besides, the outcome in assay [16] was inactive.
Take `NC(=O)c1ccc([N+](=O)[O-])cc1Cl`: the Potency entry in assay [1], in assay [3], in assay [4], in assay [5], in [6] and in assay [9] was “inactive” throughout. In addition, the Potency entry in assay [11], in assay [13], in assay [18] and in [17] was “inactive” in each case. In addition, the result in assay [7], in assay [8], in [10], in assay [12], in assay [14] and in assay [15] was inactive. Also, the outcome in assay [16] was inactive.
Consider `CCc1cc(C(N)=S)ccn1`, for which the Potency entry in assay [3], in [4], in assay [6], in assay [9], in [11] and in assay [17] was “inactive” in each case. In addition, the call in [7], in assay [8], in assay [15] and in assay [16] was inactive.
Turning to `Cc1cccc(Nc2cc(Cl)nc(SCC(=O)O)n2)c1C`, the Potency result in [1], in assay [2], in assay [3], in [4], in assay [6] and in assay [9] was “inactive” each time. The Potency result in assay [11], in assay [18] and in assay [17] was “inactive” in each case. The outcome in assay [7], in assay [8], in [15] and in assay [16] was inactive.
In the case of `O=C(O)CN(CC(=O)O)CC(=O)O`, the Potency result in assay [1], in [3], in assay [19], in assay [4], in assay [6] and in assay [9] was “inactive” each time. Also, the Potency entry in assay [11], in assay [13] and in [17] was “inactive” each time. Moreover, the Potency in assay [5] was 55.3 µM (active) and inactive. Besides, the outcome in assay [7], in [8], in assay [10], in [12], in assay [14] and in assay [15] was inactive. In addition, the outcome in [16] was inactive.
`CC(C)(C)CC(C)(C)c1ccc(O)c(-n2nc3ccccc3n2)c1`: the Potency result in assay [1], in assay [2], in assay [3], in assay [5], in [6] and in assay [11] was “inactive” throughout. Also, the Potency result in assay [17] was “inactive”. The compound was called inactive in assay [7], in [8], in assay [10], in assay [12], in assay [14] and in [15]. In [16], the result was inactive. Besides, in assay [9], the Potency is 49.7 µM (active) and 49 µM (active).
Turning to `COc1ccc(C(=O)c2ccccc2)c(O)c1`, the Potency result in assay [1], in [3], in assay [4], in [5], in assay [6] and in assay [9] was “inactive” each time. The Potency result in assay [11], in assay [13] and in assay [18] was “inactive” in each case. Also, the compound was called inactive in [7], in assay [8], in assay [10], in assay [12], in assay [14] and in assay [15].
For `CC1=NN(c2ccccc2)C(=O)C1`, the Potency result in [1], in assay [3], in assay [4], in assay [5], in assay [6] and in [9] was “inactive” in each case. The Potency result in assay [11] and in [13] was “inactive” in each case. Also, the outcome in assay [7], in assay [8], in assay [10], in assay [12], in assay [14] and in assay [15] was inactive.
For `C[C@]12C=CC(=O)C=C1CC[C@@H]1[C@@H]2C(=O)C[C@@]2(C)[C@H]1CC[C@]2(O)C(=O)CO`, the Potency result in assay [2], in assay [3], in assay [20], in assay [4], in assay [5] and in [6] was “inactive” throughout. The Potency entry in assay [9], in assay [11] and in [17] was “inactive” in each case. Besides, the compound was classed as inactive in assay [7], in assay [8], in assay [15] and in assay [16].

The values are drawn from PubChem BioAssay (Tox21).
